# According to PubChem BioAssay:
# Active and inactive are the calls of the source.
# Columns and labels:
# [1] = test system: PRMT1 (protein arginine N-methyltransferase 1); assay: small molecules binding arginine methyltransferase PRMT1 – biochemical, small-molecule microarray, 635 nm fluorescence, primary screen (AID 1088); settings: higher = more signal;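 further: binding of Prmt1 protein to compounds spotted on small-molecule microarray slides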
# [2] = growth effects on S. cerevisiae YJM789 – YJM789 clinical isolate, OD600, 24 h, basal, primary screen (AID 1089); settings: higher = more signal, called active from +8 up or from −8 down;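 further: growth of clinical yeast isolate S. cerevisiae YJM 789 seeded 1000 cells per well; test concentration not given here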
# [3] = S. pombe growth modifiers, basal conditions – strain 972, OD600, 24 h, no modulator, primary screen (AID 1090);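 further: basal condition with compound alone and no growth modifier present; test concentration not given here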; settings: S. pombe 972 growth, higher = more signal, called active from +8 up or from −8 down
# [4] = budding yeast growth modifiers under rapamycin – strain BY4716, OD600, 96 h, primary screen (AID 1091); further: test concentration not given here; settings: S. cerevisiae BY4716 + rapamycin, higher = more signal, called active from +8 up or from −8 down
# [5] = molecular target: Torsin-1A-interacting protein 2 (Homo sapiens) (UniProt Q8NFQ8); assay: small molecules binding lysate-expressed LULL1 – cell lysate, human LULL1 lysate, 635/667 nm fluorescence, primary screen (AID 1092); settings: small-molecule microarray, hLULL1 lysate binding, 635 nm fluorescence; higher = more signal;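 further: probe is lysate of COS7 cells overexpressing human LULL1; score merges per-feature 667 nm fluorescence with signal-to-noise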
# Sequence of Torsin-1A-interacting protein 2 (Homo sapiens) (Q8NFQ8 whole entry, looked up): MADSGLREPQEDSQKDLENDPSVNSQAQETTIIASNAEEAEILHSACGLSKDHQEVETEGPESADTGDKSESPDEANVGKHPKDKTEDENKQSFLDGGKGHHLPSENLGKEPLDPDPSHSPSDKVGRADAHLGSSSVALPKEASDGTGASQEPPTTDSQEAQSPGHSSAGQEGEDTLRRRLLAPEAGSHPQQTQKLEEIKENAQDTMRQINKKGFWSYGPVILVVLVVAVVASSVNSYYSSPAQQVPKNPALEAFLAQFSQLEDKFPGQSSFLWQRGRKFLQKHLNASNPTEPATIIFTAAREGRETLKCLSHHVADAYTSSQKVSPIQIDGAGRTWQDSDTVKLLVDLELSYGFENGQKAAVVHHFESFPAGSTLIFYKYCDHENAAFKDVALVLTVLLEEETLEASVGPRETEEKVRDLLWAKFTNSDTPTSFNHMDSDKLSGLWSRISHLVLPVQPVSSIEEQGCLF
# [6] = optical density change of DRC41 E. coli – strain DRC41, OD650, 24 h, E. coli filamentation project, primary screen (AID 1093);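 further: MC1000 strain lacking acrAB efflux and sulA so SOS filamentation is blocked; test concentration not given here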; settings: E. coli DRC41 growth, higher = more signal, called active from +8 up or from −8 down
# [7] = probe aLefty2 binding to arrayed compounds – biochemical, biotinylated probe, 635/667 nm fluorescence, primary screen (AID 1094); settings: small-molecule microarray, higher = more signal;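 further: score merges spot fluorescence near 667 nm with spot signal-to-noise ratio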
# [8] = test system: Noggin (protein binding on small-molecule microarray); assay: small molecules binding Noggin protein – biochemical, 635/667 nm fluorescence, primary screen (AID 1095); settings: 635 nm fluorescence, higher = more signal;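 further: score merges 667 nm feature fluorescence with signal to noise over triplicate slides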
# [9] = molecular target: Neurogenic locus notch homolog protein 3 (Homo sapiens) (UniProt Q9UM47); assay: small molecules binding NOTCH3 protein – biochemical, 635/667 nm fluorescence, primary screen (AID 1096); settings: small-molecule microarray, 635 nm fluorescence, higher = more signal
# Sequence of Neurogenic locus notch homolog protein 3 (Homo sapiens) (Q9UM47 whole entry, looked up): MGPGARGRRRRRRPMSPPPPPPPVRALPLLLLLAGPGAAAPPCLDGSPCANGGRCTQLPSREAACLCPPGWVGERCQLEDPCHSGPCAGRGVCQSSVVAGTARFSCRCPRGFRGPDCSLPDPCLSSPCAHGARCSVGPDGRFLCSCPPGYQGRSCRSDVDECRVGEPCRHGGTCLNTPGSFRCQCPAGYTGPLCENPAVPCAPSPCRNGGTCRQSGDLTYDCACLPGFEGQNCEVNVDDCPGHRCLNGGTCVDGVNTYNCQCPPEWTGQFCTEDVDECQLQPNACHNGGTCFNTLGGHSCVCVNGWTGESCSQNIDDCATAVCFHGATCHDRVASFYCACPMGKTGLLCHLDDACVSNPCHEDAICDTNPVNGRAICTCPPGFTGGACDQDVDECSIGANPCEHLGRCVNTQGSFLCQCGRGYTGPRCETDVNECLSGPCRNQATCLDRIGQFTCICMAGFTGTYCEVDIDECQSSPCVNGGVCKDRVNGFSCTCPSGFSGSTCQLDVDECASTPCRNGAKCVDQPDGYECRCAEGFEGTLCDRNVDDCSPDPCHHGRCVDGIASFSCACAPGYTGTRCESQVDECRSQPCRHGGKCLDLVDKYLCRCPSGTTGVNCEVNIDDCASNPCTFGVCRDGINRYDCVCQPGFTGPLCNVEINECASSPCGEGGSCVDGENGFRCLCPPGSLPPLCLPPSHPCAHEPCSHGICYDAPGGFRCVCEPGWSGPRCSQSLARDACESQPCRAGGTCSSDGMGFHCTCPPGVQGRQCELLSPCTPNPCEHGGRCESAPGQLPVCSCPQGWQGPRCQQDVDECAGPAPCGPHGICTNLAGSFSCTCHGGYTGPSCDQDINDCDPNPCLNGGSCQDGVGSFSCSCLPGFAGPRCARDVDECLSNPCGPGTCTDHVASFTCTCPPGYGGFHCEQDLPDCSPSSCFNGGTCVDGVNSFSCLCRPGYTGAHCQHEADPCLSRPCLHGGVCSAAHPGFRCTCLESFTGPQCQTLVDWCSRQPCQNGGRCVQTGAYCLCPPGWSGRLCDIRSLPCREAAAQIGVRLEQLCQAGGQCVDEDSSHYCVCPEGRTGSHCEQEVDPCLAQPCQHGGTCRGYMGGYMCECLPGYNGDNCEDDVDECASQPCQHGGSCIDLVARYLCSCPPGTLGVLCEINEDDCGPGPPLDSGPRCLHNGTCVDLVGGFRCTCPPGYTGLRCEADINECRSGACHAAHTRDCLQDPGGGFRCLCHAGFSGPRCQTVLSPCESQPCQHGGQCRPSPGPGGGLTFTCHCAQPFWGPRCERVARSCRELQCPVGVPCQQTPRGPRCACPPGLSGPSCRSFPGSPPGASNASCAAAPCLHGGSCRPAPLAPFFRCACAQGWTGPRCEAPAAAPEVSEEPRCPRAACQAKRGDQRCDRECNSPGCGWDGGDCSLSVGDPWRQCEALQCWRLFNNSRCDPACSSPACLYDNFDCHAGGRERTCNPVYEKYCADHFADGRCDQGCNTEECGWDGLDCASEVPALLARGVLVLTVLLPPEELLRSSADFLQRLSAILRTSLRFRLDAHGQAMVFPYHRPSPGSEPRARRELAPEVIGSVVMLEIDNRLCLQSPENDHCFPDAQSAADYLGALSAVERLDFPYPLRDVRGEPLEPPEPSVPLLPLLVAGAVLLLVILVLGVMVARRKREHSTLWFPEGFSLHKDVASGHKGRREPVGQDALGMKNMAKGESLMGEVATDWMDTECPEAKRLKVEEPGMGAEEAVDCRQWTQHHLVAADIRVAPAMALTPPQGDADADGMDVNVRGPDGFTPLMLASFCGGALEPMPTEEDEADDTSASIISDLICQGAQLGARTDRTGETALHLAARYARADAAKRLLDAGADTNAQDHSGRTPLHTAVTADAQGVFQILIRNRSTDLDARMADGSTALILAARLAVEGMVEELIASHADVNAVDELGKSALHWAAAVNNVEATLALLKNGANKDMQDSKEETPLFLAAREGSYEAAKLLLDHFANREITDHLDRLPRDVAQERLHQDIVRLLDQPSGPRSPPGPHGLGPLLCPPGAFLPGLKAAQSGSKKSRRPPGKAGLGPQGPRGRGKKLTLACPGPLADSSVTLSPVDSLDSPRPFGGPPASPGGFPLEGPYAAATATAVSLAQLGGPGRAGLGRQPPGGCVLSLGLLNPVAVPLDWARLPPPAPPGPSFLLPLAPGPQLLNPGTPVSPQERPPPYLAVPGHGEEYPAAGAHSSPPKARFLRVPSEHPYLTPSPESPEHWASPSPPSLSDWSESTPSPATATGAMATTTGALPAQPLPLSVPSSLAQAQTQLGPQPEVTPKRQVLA
# [10] = probe aEGFR binding to arrayed compounds – biochemical, biotinylated probe, 635/667 nm fluorescence, primary screen (AID 1097); settings: small-molecule microarray, higher = more signal;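 further: probe is a biotinylated anti-EGFR antibody binding compounds printed on slides; score combines fluorescence near 667 nm and signal to noise of each spot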
# [11] = test system: Plasmodium falciparum Sir2 (PF13_0152, Sir2A); assay: Plasmodium falciparum Sir2A binding compounds – biochemical, small-molecule microarray, 635 nm fluorescence, primary screen (AID 1098); settings: fluorescence 635 nm, higher = more signal;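 further: score merges spot fluorescence intensity with its signal-to-noise ratio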
# [12] = probe aDKK1 binding to arrayed compounds – biochemical, biotinylated probe, 635/667 nm fluorescence, primary screen (AID 1099); settings: small-molecule microarray, higher = more signal;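 further: score merges 667nm spot fluorescence with signal to noise across triplicate slides; reference of the scale not given here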
# [13] = probe aCHRDL2 binding to arrayed compounds – biochemical, biotinylated probe, 635/667 nm fluorescence, primary screen (AID 1100); settings: small-molecule microarray, higher = more signal
# [14] = change in splice reporter luminescence, either direction, cell-based, HEK293, spliceosome inhibition project, primary screen (AID 1101); settings: HEK293 splicing luciferase reporter, 24 h, higher = more signal, called active from +8 up or from −8 down;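 further: HEK293 cells carrying a splicing-competent luciferase reporter gene; test concentration not given here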
# [15] = molecular target: Fibroblast growth factor 10 (Homo sapiens) (UniProt O15520); assay: compounds binding fibroblast growth factor 10 – biochemical, small-molecule microarray, 635 nm fluorescence, primary screen (AID 1102); settings: FGF10 binding, fluorescence 635 nm, higher = more signal
# Sequence of Fibroblast growth factor 10 (Homo sapiens) (O15520 whole entry, looked up): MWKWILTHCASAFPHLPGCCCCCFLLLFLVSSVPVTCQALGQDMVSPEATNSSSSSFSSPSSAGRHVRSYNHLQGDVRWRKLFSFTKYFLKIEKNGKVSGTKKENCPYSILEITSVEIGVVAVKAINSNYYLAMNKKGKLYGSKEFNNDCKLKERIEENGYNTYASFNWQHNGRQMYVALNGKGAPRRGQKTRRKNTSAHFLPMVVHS
# [16] = test system: glycogen synthase kinase-3 (GSK3A per assay name; protocol says GSK3B); assay: compounds binding glycogen synthase kinase-3 – biochemical, small-molecule microarray, 635 nm fluorescence, GSK3A, primary screen (AID 1103); settings: fluorescence 635 nm, higher = more signal; further: the record names both GSK3A and GSK3B
# [17] = molecular target: Epidermal growth factor receptor (Homo sapiens) (UniProt P00533); assay: compounds binding epidermal growth factor receptor – biochemical, small-molecule microarray, 635 nm fluorescence, primary screen (AID 1104); settings: EGFR binding, higher = more signal;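 further: score merges 667 nm emission intensity with spot signal to noise over triplicate slides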
# Sequence of Epidermal growth factor receptor (Homo sapiens) (P00533 whole entry, looked up): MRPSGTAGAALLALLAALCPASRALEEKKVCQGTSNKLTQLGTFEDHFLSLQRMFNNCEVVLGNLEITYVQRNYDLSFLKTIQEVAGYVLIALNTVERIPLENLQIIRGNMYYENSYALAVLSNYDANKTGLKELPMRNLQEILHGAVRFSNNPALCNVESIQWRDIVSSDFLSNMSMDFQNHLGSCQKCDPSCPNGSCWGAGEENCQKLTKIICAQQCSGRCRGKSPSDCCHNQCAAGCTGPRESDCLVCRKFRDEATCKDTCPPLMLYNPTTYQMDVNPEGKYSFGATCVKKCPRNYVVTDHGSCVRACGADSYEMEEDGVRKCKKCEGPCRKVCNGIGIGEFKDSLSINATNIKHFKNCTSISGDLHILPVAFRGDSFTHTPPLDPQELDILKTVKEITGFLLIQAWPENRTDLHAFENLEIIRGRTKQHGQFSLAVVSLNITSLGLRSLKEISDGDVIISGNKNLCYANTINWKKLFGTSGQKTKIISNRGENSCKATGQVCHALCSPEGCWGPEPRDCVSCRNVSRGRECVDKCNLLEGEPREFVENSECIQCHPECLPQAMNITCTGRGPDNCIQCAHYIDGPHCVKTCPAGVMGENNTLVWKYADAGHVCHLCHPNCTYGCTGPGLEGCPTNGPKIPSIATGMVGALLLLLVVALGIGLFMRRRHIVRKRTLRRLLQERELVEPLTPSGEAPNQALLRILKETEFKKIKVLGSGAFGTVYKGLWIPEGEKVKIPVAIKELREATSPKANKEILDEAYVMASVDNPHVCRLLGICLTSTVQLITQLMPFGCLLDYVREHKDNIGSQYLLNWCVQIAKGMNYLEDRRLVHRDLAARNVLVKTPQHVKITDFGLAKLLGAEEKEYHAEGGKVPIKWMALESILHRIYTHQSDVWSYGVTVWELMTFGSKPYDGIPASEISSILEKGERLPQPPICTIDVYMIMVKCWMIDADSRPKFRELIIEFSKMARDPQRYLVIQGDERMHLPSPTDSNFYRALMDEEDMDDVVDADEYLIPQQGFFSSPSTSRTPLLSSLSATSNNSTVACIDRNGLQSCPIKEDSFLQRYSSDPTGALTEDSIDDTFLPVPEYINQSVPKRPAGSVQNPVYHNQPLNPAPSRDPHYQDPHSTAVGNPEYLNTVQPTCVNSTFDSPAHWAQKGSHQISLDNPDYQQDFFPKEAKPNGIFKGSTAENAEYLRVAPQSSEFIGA
# [18] = molecular target: Follistatin-related protein 3 (Homo sapiens) (UniProt O95633); assay: compounds binding follistatin-related protein 3 – biochemical, small-molecule microarray, 635 nm fluorescence, primary screen (AID 1105); settings: FSTL3 binding, higher = more signal;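 further: score merges emission near 667 nm and signal to noise per printed spot across three slides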
# Sequence of Follistatin-related protein 3 (Homo sapiens) (O95633 whole entry, looked up): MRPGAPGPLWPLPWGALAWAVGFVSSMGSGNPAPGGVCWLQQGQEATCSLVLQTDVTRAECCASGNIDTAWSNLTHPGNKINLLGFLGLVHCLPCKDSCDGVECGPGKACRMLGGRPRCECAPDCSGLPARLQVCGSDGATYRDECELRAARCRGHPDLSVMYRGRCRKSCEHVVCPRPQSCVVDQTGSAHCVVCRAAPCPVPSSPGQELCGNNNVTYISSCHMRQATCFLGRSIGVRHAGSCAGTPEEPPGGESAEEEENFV
# [19] = molecular target: Dickkopf-related protein 1 (Homo sapiens) (UniProt O94907); assay: small molecules binding DKK1 protein – biochemical, small-molecule microarray, 635 nm fluorescence scan, primary screen (AID 1106); settings: higher = more signal;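 further: score merges emission near 667 nm with signal to noise over three replicate slides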
# Sequence of Dickkopf-related protein 1 (Homo sapiens) (O94907 whole entry, looked up): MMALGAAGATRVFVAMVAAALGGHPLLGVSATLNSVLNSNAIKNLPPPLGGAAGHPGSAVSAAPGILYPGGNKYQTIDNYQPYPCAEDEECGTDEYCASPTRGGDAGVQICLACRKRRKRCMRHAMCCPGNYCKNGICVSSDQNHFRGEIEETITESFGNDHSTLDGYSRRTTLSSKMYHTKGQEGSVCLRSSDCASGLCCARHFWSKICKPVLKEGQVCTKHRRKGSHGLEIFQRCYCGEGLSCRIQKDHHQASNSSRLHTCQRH
# [20] = test system: Inhibin beta A chain (activin A); assay: small molecules binding activin A – biochemical, small-molecule microarray, 635 nm fluorescence scan, primary screen (AID 1107); settings: INHBA, higher = more signal;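 further: mouse activin A protein probed at 4.33 µg/mL on printed slides; score merges bound-protein fluorescence near 667 nm with spot signal-to-noise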
SMILES,composite z-score [1],z-score [2],z-score [3],z-score [4],composite z-score [5],z-score [6],composite z-score [7],composite z-score [8],composite z-score [9],composite z-score [10],composite z-score [11],composite z-score [12],composite z-score [13],z-score [14],composite z-score [15],composite z-score [16],composite z-score [17],composite z-score [18],composite z-score [19],composite z-score [20]
COC(=O)[C@]1(CCC(=O)OC(C)(C)C)N=C(c2ccc(OCCCO)cc2)O[C@@H]1c1ccccc1N=[N+]=[N-],1.42,1.15 (inactive),-0.491 (inactive),33.8 (active),2.08,0.217 (inactive),0.0664,0.677,0.361,-0.127,0.911,0.254,0.855,-0.229 (inactive),0.49,-0.107,-0.287,0.168,-0.281,0.809
CCOC(=O)C1=CC[C@@H](c2ccc(OC)cc2)N(S(=O)(=O)c2ccc(C)cc2)[C@H]1CC,1.56,-1.48 (inactive),0.971 (inactive),0.879 (inactive),3.05,0.66 (inactive),0.0319,0.0635,1.08,-0.0157,0.469,0.607,0.88,-1.27 (inactive),0.996,0.811,0.233,1.1,0.106,0.372
COc1ccc([Si](C)(C)[C@H]2[C@H](CCO)O[C@@]3(C(=O)N(Cc4cccc(N(C=O)c5ccccc5)c4)c4ccccc43)[C@@H]2C)cc1,1.56,1.08 (inactive),0.604 (inactive),10.6 (active),2.91,2.01 (inactive),0.0893,0.785,1.07,0.0004,1.14,-0.305,-0.777,-1.53 (inactive),1.33,1.29,0.406,1.08,0.469,0.013
CCOC(=O)C[C@H]1[C@H](OC(=O)Cc2ccc3c(c2)OCO3)[C@@H](NC(=O)c2ccc3ccccc3n2)c2cc(OCCCO)ccc2N1C(=O)Cc1ccc(OC)cc1,0.742,-2.25 (inactive),0.154 (inactive),-0.107 (inactive),1.34,0.647 (inactive),0.0071,1.25,0.55,-0.103,0.435,0.0621,0.195,-1.8 (inactive),0.438,0.25,-0.374,0.882,0.163,0.257
Cc1ccccc1C(O)C1C=CC2C(=O)N(c3ccccc3)C(=O)C2N1Nc1ccccc1 (stereo not given),1.53,0.555 (inactive),0.828 (inactive),0.0369 (inactive),3.42,-0.555 (inactive),0.307,0.219,1.03,0.183,1.37,1.01,1.25,-0.00177 (inactive),0.96,0.65,0.0981,1.17,0.0843,1.45
CCCN1C(=O)[C@@]2(c3ccc([N+](=O)[O-])cc3)CC(=O)N(CC34CC5CC(CC(C5)C3)C4)[C@@H]2c2ccc(CO)cc21,-0.247,-0.962 (inactive),-0.365 (inactive),-1.93 (inactive),0.162,-0.19 (inactive),-0.0099,0.047,-0.184,0.142,-0.596,0.0721,0.342,0.331 (inactive),-0.334,-0.619,-0.381,-0.701,-0.626,0.378
O=C1NC(=O)C2C1C=CC(C(O)c1ccc([N+](=O)[O-])cc1)N2Nc1ccccn1 (stereo not given),-0.453,-0.0716 (inactive),0.917 (inactive),0.346 (inactive),0.307,-0.562 (inactive),-0.0218,0.241,-0.432,-0.0355,-0.0076,0.0152,0.14,1.34 (inactive),0.32,-0.34,0.633,-0.0907,0.328,0.854
C#CCN1[C@@H](Cc2ccccc2)C(=O)O[C@H](Cc2ccccc2)[C@@H]1/C=C/C1CC1,-0.101,0.295 (inactive),-0.361 (inactive),0.148 (inactive),1.14,0.855 (inactive),-0.185,0.33,0.246,-0.0422,0.345,-0.251,-0.505,-0.29 (inactive),0.209,0.524,-0.333,0.22,0.156,0.781
O=C(NC1CC1)[C@@H]1c2ccccc2C(=O)N(CC23CC4CC(CC(C4)C2)C3)[C@H]1c1ccc(CO)cc1,1.53,-0.706 (inactive),-0.682 (inactive),-0.437 (inactive),3.15,-0.103 (inactive),-0.2,1.47,1.02,0.0201,0.728,-0.226,-0.0162,-0.724 (inactive),1.41,1.32,1.03,1.43,1.28,0.372
O=C1c2ccccc2[C@@]2(Cc3ccccc3N(Cc3ccccc3)C2=O)[C@H](c2ccc(CO)cc2)N1Cc1ccccc1Cl,0.11,-0.251 (inactive),-0.602 (inactive),-2.35 (inactive),-0.394,-0.499 (inactive),-0.0812,-0.109,-0.149,-0.146,-0.493,-0.0131,0.28,-1.06 (inactive),-0.377,-1.35,-0.804,-0.277,-0.666,0.54
